# DAX1 inh-1 – DAX1 (NR0B1) inhibitors on StAR promoter, primary screen, cell-based, luminescence, SF-1 (NR5A1), full-length DAX-1; HEK293T StAR-luciferase reporter, SF-1/DAX-1 repression relief; inhibition, % at 6.8 µM; 370,000 tested, 1.1% active; AID 652010, 2013;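 active = inhibition above the mean over all tested compounds plus 3 SD, cut at about 3.6% in these data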;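 note: 0% = DAX-1 cells with DMSO and 100% = cells lacking DAX-1 with DMSO; higher inhibition means more luminescence from relief of DAX-1 repression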
# DAX1 inh-2 – DAX1 (NR0B1) inhibitors, primary screen, cell-based, HEK293, Gal4-DAX1, luciferase luminescence; AID 504766, 2011; HEK293 Gal4-DAX1 luciferase reporter; inhibition, % at 6.75 µM; 340,000 tested, 0.99% active; Nuclear receptor subfamily 0 group B member 1 (Homo sapiens), P51843;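 active = inhibition above the mean over all tested compounds plus 3 SD, cut at about 4.2% in these data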;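 note: 0% = DAX1-transfected cells with DMSO and 100% = empty-vector control cells with DMSO; inhibition shows as a rise in luminescence from relieved DAX1 repression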
# Target sequence (P51843 207-470 limits assumed): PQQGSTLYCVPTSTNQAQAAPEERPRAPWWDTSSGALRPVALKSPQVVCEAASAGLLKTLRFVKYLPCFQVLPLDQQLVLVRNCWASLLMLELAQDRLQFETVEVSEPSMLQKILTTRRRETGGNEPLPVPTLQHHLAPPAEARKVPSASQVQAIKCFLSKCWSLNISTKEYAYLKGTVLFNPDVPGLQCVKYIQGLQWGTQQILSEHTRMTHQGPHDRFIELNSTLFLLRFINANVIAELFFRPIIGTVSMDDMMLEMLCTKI
# hgDAF-12 ag – H. glycines DAF-12 receptor agonists, primary screen, cell-based, luminescence, HEK293, GAL4 fusion, UAS-luciferase; Nuclear hormone receptor DAF-12 (Heterodera glycines), GAL4 fusion; HEK293 GAL4-hgDAF12 UAS-luciferase reporter, agonist luminescence; normalized to butyrate control; activation, % at 6.8 µM; 370,000 tested, 1.8% active;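 active = activation above a cutoff set at the mean of all screened compounds plus 3 SD, cut at about 10% in these data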;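 note: 0% = DMSO wells and 100% = sodium butyrate wells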
# hcDAF12 agonist – H. contortus DAF-12 nuclear receptor activators, primary screen, cell-based, luminescence, HEK293, lit1-tk-luc reporter | HEK293 hcDAF-12 lit1-tk-luc reporter; 0% DMSO, 100% Δ7-dafachronic acid | activation, % at 6.8 µM | 370,000 tested, 1.4% active | AID 652067, 2013;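 active = activation above the mean of all tested compounds plus 3 SD, cut at about 5.5% in these data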;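 note: 100% = response to 3 µM Δ7-dafachronic acid high control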
# ssDAF12 agonist – S. stercoralis DAF-12 nuclear receptor activators, primary screen, cell-based, luminescence, HEK293, GRIP1 co-expression, lit1-tk-luc | HEK293 ssDAF-12/GRIP1 lit1-tk-luc reporter; % of 3 µM dafachronic acid response | 370,000 tested, 1% active | activation, % at 6.8 µM | AID 652126, 2013 | Nuclear hormone receptor DAF-12 (Strongyloides stercoralis);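 active = activation above the mean over all tested compounds plus 3 SD, cut at about 0.9% in these data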;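 note: 0% = DMSO-only wells and 100% = 3 µM delta7-dafachronic acid wells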
# LXR ag – LXR agonists, Gal4 luciferase reporter, confirmation, counter-screen for hcDAF-12 agonist project, cell-based, luminescence, HEK293, H. contortus campaign | shares compounds with hcDAF12 agonist | HEK293 Gal4-LXR tk-luc reporter, 24 h; normalized: DMSO 0%, positive control 100% | activation, % at 6.8 µM | 3,400 tested, under 10 active;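 active = mean percent activation of the reporter above a cutoff set as the average over tested compounds plus their standard deviation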
# hcDAF12 ag – H. contortus DAF-12 receptor agonists, confirmation, cell-based, luminescence, HEK293, lit1-tk-luc, triplicate; 3,400 tested, 61% active; AID 743032, 2013; shares compounds with hcDAF12 agonist; activation, % at 6.8 µM; HEK293 hcDAF-12 lit1-tk-luc reporter; % of Δ7-dafachronic acid response;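 active = mean activation across triplicate tests above the threshold derived from the earlier primary screen, cut at about 5.5% in these data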;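 note: 0% = DMSO only wells and 100% = 3 µM Δ7-dafachronic acid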
# Active calls of the source: *; x = no result given. Most compounds without a hit are left out; they make up all but 4.1% or so of the library.
SMILES,DAX1 inh-1,DAX1 inh-2,hgDAF-12 ag,hcDAF12 agonist,ssDAF12 agonist,LXR ag,hcDAF12 ag
COc1ccccc1NC(=O)O[C@@H]1CC[C@@]23CCCN2C(=O)CCC[C@H]3C1,x,x,0,-1,-1,x,x
O=C(CSc1nnc(C2CC2)n1CC1CCCO1)Nc1ccccc1Cl (configuration not stated),0,1,0,0,0,x,x
O=S(=O)(Nc1ccccn1)c1ccc(Cl)cc1,0,0,0,-1,-2,x,x
Cc1ccc(NC(=O)c2c(Cl)n(C)c3ccccc23)cc1,0,1,10,7.0*,1.1*,0,11*
CC(=O)N1N=C(c2ccncc2)OC12CCCC2,0,0,1,-2,-1,x,x
CC(=O)c1cccc(N=Nc2c(C)[nH]c3ccccc23)c1,0,0,-1,6.7*,1.4*,0,5
Cc1ccc(CNc2nc3ccccc3n2C)o1,1,2,12*,7.8*,1.1*,1,8.3*
COc1cccc(C=NNc2nc3ccccc3s2)c1OC,3.6*,6.8*,13*,7.6*,0,1,3
O=C(c1ccc(S(=O)(=O)NCC2CCCO2)cc1)N1CCN(c2cccc(Cl)c2)CC1 (configuration not stated),-2,-2,-4,-3,-2,x,x
CCC1CCCCN1CCCNC(=O)Cn1c2ccccc2c2nc(=O)cc(C)n21 (configuration not stated),1,0,2,8.2*,0,0,6.7*
COc1ccccc1C(=O)N/N=C(\C)c1ccc(NC(=O)Cc2ccccc2)cc1,2,1,7,5,0,x,x
N#C/C(=C\Nc1ccc2cn[nH]c2c1)c1nc(-c2ccccc2)cs1,-1,-1,-1,0,-1,x,x
O=C(C1CCCN1S(=O)(=O)c1ccc(F)cc1)N1CCc2ccccc2C1 (configuration not stated),-1,x,-4,-2,-1,x,x
CCCCNC(=O)C[C@H]1C[C@@]2(C(=O)OC)C(=C[C@H](COCc3ccccc3)O[C@@H]2C)N(Cc2ccco2)C1=O,-2,x,0,-2,-2,x,x
NC(=O)c1c(NC(=O)c2ccccc2)sc2c1CCC2,1,4.5*,15*,16*,2.1*,2,19*
Cn1ncc(Cl)c1C(=O)Nc1nc2ccc(Cl)cc2s1,2,4,12*,8.5*,1.1*,1,10*
COc1cc2c(c(Br)c1N)-c1cc(Br)c(N)cc1C2=O,3,-1,5,6.9*,-1,0,8.8*
CCC(C(=O)Nc1ccccn1)c1ccccc1 (configuration not stated),-1,3,-3,0,-1,x,x
Cc1cc(-c2ccc(Cl)cc2)c(C#N)c(N)n1,0,0,-1,6.7*,0,0,4
O=C(/C=C/Nc1ccccc1C(=O)O)c1cccs1,1,0,3,8.4*,-1,0,3
CC(=O)Oc1ccc(Cl)cc1/C=C/c1ccc2ccccc2n1,2,1,11*,8.4*,1,1,6.2*
COc1ccccc1C(=O)Nc1ccc(Br)cc1C,0,2,11*,7.0*,1,0,9.6*
Nc1ccc(-c2nc3ccc(-c4nc5ccccc5o4)cc3[nH]2)cc1,-1,-2,-1,-1,-1,x,x
Cc1cc(C)c2c(N)c(C(=O)NN)sc2n1,-1,0,-4,-1,-2,x,x
COc1ccc(OC)c(C2CC(=O)N3CN(c4ccccc4F)CSC3=C2C#N)c1 (configuration not stated),0,-1,1,6.8*,-1,0,1
SMILES,DAX1 inh-1,DAX1 inh-2,hgDAF-12 ag,hcDAF12 agonist,ssDAF12 agonist,LXR ag,hcDAF12 ag
O=C(Nc1nccs1)c1ccc(Cl)s1,1,0,6,0,-1,x,x
O=C(Nc1ccccc1Cl)c1csc(-c2cccnc2)n1,0,5.0*,9,7.6*,2.8*,0,6.7*
CC1CCCCN1C(=O)CSc1nnc(-c2ccccc2O)o1 (configuration not stated),2,2,16*,15*,1.7*,1,20*
N#C/C(=C\c1ccc(-c2nc3ccccc3s2)o1)C(N)=O,0,-1,5,6.8*,1,1,4
CCCCc1ccc(NC(=O)CSc2nnc(CNC(=O)c3ccco3)o2)cc1,-2,0,-2,-1,-1,x,x
CCn1c(SCC(=O)NCCc2ccc(OC)c(OC)c2)nc2c([nH]c3ccccc32)c1=O,0,0,3,4,1,x,x
Oc1[nH]c2ccccc2c1N=Nc1ccccc1,2,2,10,13*,1,1,14*
CN(C)c1cc2c3ccccc3n(C)c2cc1N,0,2,4,7.6*,0,0,4
Cc1cccc(-c2cccc3c4c([nH]c23)[C@@H]2C[C@H]3[C@@H](C(=O)N2CC4)[C@H](C)ON3C)c1,-1,x,-1,-3,-1,x,x
COc1ccccc1-c1nnc(-c2ccc(C)cc2)o1,2,8.4*,11*,8.0*,0,1,8.5*
Cc1c(NC(=S)NC(=O)c2cc3ccccc3o2)c(=O)n(-c2ccccc2)n1C,-1,0,2,3,0,x,x
CN(C)c1ccc(C2Nc3cccc4cccc(c34)N2)cc1,1,-1,4,8.4*,1.6*,0,8.3*
COc1cccc(C(=O)N[C@H](C(=O)N2CCC[C@H]2C(=O)NCc2ccccc2)C2CCCCC2)c1,0,x,0,-1,-1,x,x
Cc1c(C(=O)Nc2ccc(Oc3ccccc3)cc2)sc2nc3n(c(=O)c12)CCC3,-2,-3,-3,-3,-2,x,x
Cc1ccc(N2C(=O)c3ccccc3C2Nc2cccnc2)nc1 (configuration not stated),0,1,9,2,-1,x,x
COCCNC(=O)c1ccc2c3n(nc2c1)-c1ccc(Cl)cc1CO3,1,2,7,3,-1,x,x
CCC(C)c1ccccc1NC(=O)CN(C)CCOc1ccc(Cl)cc1 (configuration not stated),0,0,1,9.2*,-1,0,0
